# Results: PubChem BioAssay (Tox21)
# Where “and” joins values, the source holds several entries; their conditions need not be identical. Identical values can stand only once. Inconclusive results are not listed. Unmarked numbers belong to inactive results. Calls of active or inactive are those of the source. Calls follow the shape of the dose curve; as a rule, active = well fitted cell-killing curve with a large enough effect in the repeat runs; inconclusive = weak or mixed curves, or effect the other way; inactive = flat fitted curve, though single readings scatter.
# Test: qHTS assay to identify small molecule agonists of the estrogen receptor beta (ER-beta) signaling pathway - cell viability counter screen (AID 1259380); also: nearly all actives have a fitted effect of over 30% in size
# Settings: ER-beta-bla HEK293T viability, CellTiter-Glo luminescence, 16 h; series mostly up to 92.4 µM; activity change, negative = cytotoxicity: at the top concentration
# Description: National Center for Advancing Translational Sciences [NCATS]
# NIH Chemical Genomics Center [NCGC]
# U.S. Environmental Protection Agency [EPA]
# National Institutes of Environmental Health Sciences [NIEHS]
# National Toxicology Program [NTP]
# U.S. Food and Drug Administration [FDA]
# Estrogen receptor (ER), a nuclear hormone receptor, plays an important role in development, metabolic homeostasis and reproduction. Two subtypes of ER, ER-alpha and ER-beta, have similar expression patterns with some uniqueness in both types. Endocrine disrupting chemicals (EDCs) and their interactions with steroid hormone receptors like ER causes disruption of normal endocrine function. To identify the compounds that activate ER signaling, an ER beta-UAS-bla GripTite cell line (Life Technologies, Madison, WI, USA) containing a beta-lactamase reporter gene under the control of an UAS response element was used to screen Tox21 10K compound library. The cytotoxicity of the Tox21 compound library against the ER-beta-bla cell line was tested in parallel by measuring the cell viability using CellTiter-Glo assay in the same wells.
# Tox21 Assay Protocol Summary:
# ER-beta-UAS-bla HEK293T cells were dispensed at 2,000 cells/5 uL of assay medium containing 2% charcoal stripped FBS per well into black wall/clear-bottom 1536-well plates using a Multidrop Combi (ThermoFisher Scientific, Waltham, MA) dispenser. After the assay plates were incubated at a 37C and 5% CO2 for 6 hr, 23 nL of compounds dissolved in DMSO, positive controls or DMSO only was transferred to the assay plate by a Pintool station (Kalypsys, San Diego, CA). The plates were incubated at 37C and 5% CO2 for 16 hr. Then 1 uL of LiveBLAzerTM B/G FRET substrate was added using a BioRAPTR FRD (Flying Reagent Dispenser, Aurora Discovery, San Diego, CA) and then the plates were incubated at room temperature for 2 hours, and fluorescence intensity was measured by an Envision plate reader (PerkinElmer, Shelton, CT). For cell viability readout that measures cytotoxicity, 4 uL/well of CellTiter-Glo reagent was added into the assay plates using a FRD. After 30 min incubation at room temperature, the luminescence intensity in the plates was measured using a ViewLux (PerkinElmer) plate reader.
# % is scaled to controls: 0 for no effect and ±100 for the full control effect; potency is read from the fitted curve at half-maximal effect.
Structure (SMILES),Potency,"activity change, negative = cytotoxicity"
COc1cc(-c2nc(NC(=O)c3cc4cc(C)cc(C)c4n3CC(=O)O)sc2CCC2CCCCC2)c(OC)cc1Cl,19.9 µM (active),
CCC(C)(C)C1CCCCC1OC(C)=O (stereo not given),,1.19%
Oc1ccc(Cl)cc1Sc1cc(Cl)ccc1O,48.5 µM (active) and 29.8 µM (active),
CC(C)(C)c1ccc(C(=O)CCCN2CCC(OC(c3ccccc3)c3ccccc3)CC2)cc1,18.8 µM (active),
CCCN(CCC)C(=O)C(CCC(=O)OCCCN1CCN(CCOC(=O)Cc2c(C)n(C(=O)c3ccc(Cl)cc3)c3ccc(OC)cc23)CC1)NC(=O)c1ccccc1 (stereo not given),10.6 µM (active),
O=c1c(-c2ccccc2)c1-c1ccccc1,,0.667% [at 42.5 µM]
Cc1cc(O)c2ccccc2c1O,13.3 µM (active),
Cc1ccc(-n2nc(C(C)(C)C)cc2NC(=O)Nc2ccc(OCCN3CCOCC3)c3ccccc23)cc1,7.5 µM (active),
[O-][n+]1ccccc1SSc1cccc[n+]1[O-],0.092 µM (active),
O=C(O)c1c(Cl)cccc1Cl,,6.34%
O=C(NO)C1(NS(=O)(=O)c2ccc(Oc3ccc(F)cc3)cc2)CCOCC1,,-13.9%
Cc1ccc2oc(CN(Cc3ccccc3)C(=O)Nc3c(F)cc(F)cc3F)c(-c3ccc(Cl)cc3)c2c1,,5.98%
COC(=O)C1=C(C)NC(C)=C(C(=O)OCCc2ccc(N3CCN(C(c4ccccc4)c4ccccc4)CC3)cc2)C1c1cccc([N+](=O)[O-])c1 (stereo not given),,8.14% [at 42.5 µM]
O=C(O)c1cc(O)c2c(c1)C(=O)c1cccc(O)c1C2=O,,-4.65%
Cc1onc(-c2ccccc2Cl)c1C(=O)N[C@@H]1C(=O)N2[C@@H]1SC(C)(C)[C@@H]2C(=O)O,,6.44% [at 42.5 µM]
CC(C)CCCCCCCCCCCCCCC(=O)O,54.5 µM (active),
C[C@@H]1C[C@H]2[C@@H]3CCC4=CC(=O)C=C[C@]4(C)[C@@]3(Cl)[C@@H](O)C[C@]2(C)[C@@]1(OC(=O)c1ccco1)C(=O)CCl,8.41 µM (active),
C/C(=C(/OCCOc1ccc(Cl)cc1)c1ccc(Cl)cc1Cl)n1ccnc1,15 µM (active),
O=[N+]([O-])c1cc([N+](=O)[O-])c2ccc(S(=O)(=O)O)cc2c1O,,3.12%
CC1=NC(C)OC1C (stereo not given),,1.31%

Structure (SMILES),Potency,"activity change, negative = cytotoxicity"
Cc1c(C)c2c(c(C)c1OC(=O)CCC(=O)O)CC[C@@](C)(CCC[C@H](C)CCC[C@H](C)CCCC(C)C)O2,1.95 µM (active),
O=C1CCCCCN1SSN1CCCCCC1=O,,-2.12%
O=C(OCC1CO1)C1CCCCC1C(=O)OCC1CO1 (stereo not given),,-4.29%
CN(C)c1ccc(SC#N)cc1,54.5 µM (active),
O=C(Nc1cccc([N+](=O)[O-])c1)c1cc2ccccc2cc1O,30.6 µM (active),
Cc1cccc2c1cc1ccc3cccc4ccc2c1c34,,-12.5%
CCc1cc(Cc2cc(CC)cc(C(C)(C)C)c2O)c(O)c(C(C)(C)C)c1,19.3 µM (active),
Cc1c(C)c2c(c(C)c1O)CCC(C)(COc1ccc(CC3SC(=O)NC3=O)cc1)O2 (stereo not given),11.9 µM (active),
CC/C(=C(\c1ccc(O)cc1)c1ccc(OCCN(C)C)cc1)c1ccccc1,24.4 µM (active),
CCC1OCC(COc2ccc(Oc3ccccc3)cc2)O1 (stereo not given),,6.35%
CC(C)c1ccc2c(c1)CC[C@H]1[C@](C)(CN)CCC[C@]21C,54.5 µM (active),
Oc1ccc(C2(c3ccc(O)cc3)CC3CC2C2CCCC32)cc1 (stereo not given),26.2 µM (active),
CCCCCCCC[P+](CCCCCCCC)(CCCCCCCC)CCCCCCCC,8.58 µM (active),
OCCN1CCN(CC/C=C2/c3ccccc3Sc3ccc(C(F)(F)F)cc32)CC1,21.1 µM (active),
CCCCCCOC(=O)c1ccc(O)cc1,48.6 µM (active),
Cc1cc(C2CCCCC2)n(O)c(=O)c1,,-10.2% [at 42.5 µM]
Nc1ccc(N)c2ccccc12,24.3 µM (active),
O=c1cc(-c2ccc(O)cc2)oc2cc(O)cc(O)c12,inactive,
CCOc1nc2cccc(C(=O)OC(C)OC(=O)OC3CCCCC3)c2n1Cc1ccc(-c2ccccc2-c2nn[nH]n2)cc1 (stereo not given),13.7 µM (active),
O=C(Nc1cccc(C(F)(F)F)c1)c1cc(Br)cc(Br)c1O,24.3 µM (active),
